Test results as given in ChEMBL document CHEMBL1961873, “Compounds: GSK PKIS; Assays: Nanosyn kinase panel” (2012).

Tests used:
[1] = target: T1, Mitogen-activated protein kinase 12 (Homo sapiens) (UniProt P53778); details: at 1 µM;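 further: values are averaged p38gamma kinase inhibition readings, compounds tested at 1 µM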
T1 sequence (whole entry): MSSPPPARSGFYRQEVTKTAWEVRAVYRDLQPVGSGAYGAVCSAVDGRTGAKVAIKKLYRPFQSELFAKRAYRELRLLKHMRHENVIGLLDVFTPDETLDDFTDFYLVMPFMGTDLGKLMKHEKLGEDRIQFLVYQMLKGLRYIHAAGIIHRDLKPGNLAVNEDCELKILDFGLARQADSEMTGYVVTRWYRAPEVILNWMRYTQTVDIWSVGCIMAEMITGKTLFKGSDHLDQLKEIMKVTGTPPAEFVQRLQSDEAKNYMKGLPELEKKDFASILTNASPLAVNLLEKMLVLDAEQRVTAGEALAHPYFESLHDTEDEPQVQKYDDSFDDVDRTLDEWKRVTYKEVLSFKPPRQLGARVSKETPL

[2] = target: SRSF protein kinase 1 (Homo sapiens) (UniProt Q96SB4); details: at 0.1 µM
[3] = target: SRSF protein kinase 1 (Homo sapiens) (UniProt Q96SB4); details: at 1 µM
[4] = target: Phosphatidylinositol 4,5-bisphosphate 3-kinase catalytic subunit alpha isoform (Homo sapiens) (UniProt P42336); details: at 0.1 µM
[5] = target: Phosphatidylinositol 4,5-bisphosphate 3-kinase catalytic subunit alpha isoform (Homo sapiens) (UniProt P42336); details: at 1 µM
[6] = target: T2, Phosphatidylinositol 4,5-bisphosphate 3-kinase catalytic subunit delta isoform (Homo sapiens) (UniProt O00329); details: at 0.1 µM
T2 sequence (whole entry): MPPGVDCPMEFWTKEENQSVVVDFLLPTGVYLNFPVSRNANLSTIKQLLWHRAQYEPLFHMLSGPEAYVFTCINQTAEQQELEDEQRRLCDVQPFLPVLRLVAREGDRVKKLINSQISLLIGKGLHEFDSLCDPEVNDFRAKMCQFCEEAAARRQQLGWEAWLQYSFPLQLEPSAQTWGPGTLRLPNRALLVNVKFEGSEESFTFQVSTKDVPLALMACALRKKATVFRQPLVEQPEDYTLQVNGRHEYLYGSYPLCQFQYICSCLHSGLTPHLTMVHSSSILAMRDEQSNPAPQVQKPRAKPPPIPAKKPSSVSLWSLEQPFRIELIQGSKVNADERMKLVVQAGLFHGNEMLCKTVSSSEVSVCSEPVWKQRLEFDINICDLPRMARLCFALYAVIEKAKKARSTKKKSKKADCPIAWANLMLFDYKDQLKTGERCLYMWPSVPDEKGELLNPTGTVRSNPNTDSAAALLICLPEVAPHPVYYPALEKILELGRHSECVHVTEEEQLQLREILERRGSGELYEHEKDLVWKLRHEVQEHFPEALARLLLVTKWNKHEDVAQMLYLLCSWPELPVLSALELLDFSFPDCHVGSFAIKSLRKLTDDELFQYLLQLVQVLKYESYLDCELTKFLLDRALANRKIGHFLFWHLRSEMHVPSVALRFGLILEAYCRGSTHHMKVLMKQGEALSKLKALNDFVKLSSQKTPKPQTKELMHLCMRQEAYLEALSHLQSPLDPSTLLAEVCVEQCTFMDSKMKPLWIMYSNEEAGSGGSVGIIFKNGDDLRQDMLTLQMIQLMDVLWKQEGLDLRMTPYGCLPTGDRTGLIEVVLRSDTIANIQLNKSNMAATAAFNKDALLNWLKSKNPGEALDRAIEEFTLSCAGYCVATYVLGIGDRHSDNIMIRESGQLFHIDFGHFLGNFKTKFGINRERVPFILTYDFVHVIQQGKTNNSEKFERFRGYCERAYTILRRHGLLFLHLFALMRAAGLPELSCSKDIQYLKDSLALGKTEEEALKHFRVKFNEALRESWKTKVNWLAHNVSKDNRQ

[7] = target: T2, Phosphatidylinositol 4,5-bisphosphate 3-kinase catalytic subunit delta isoform (Homo sapiens); details: at 1 µM
[8] = target: Phosphatidylinositol 4-kinase beta (Homo sapiens) (UniProt Q9UBF8); details: at 0.1 µM
[9] = target: Phosphatidylinositol 4-kinase beta (Homo sapiens) (UniProt Q9UBF8); details: at 1 µM
[10] = target: Sphingosine kinase 1 (Homo sapiens) (UniProt Q9NYA1); details: at 0.1 µM;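 further: mean percent inhibition of SPHK1 activity, measured within the GSK PKIS screening panel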
Chain of Sphingosine kinase 1 (Homo sapiens) (Q9NYA1 whole entry): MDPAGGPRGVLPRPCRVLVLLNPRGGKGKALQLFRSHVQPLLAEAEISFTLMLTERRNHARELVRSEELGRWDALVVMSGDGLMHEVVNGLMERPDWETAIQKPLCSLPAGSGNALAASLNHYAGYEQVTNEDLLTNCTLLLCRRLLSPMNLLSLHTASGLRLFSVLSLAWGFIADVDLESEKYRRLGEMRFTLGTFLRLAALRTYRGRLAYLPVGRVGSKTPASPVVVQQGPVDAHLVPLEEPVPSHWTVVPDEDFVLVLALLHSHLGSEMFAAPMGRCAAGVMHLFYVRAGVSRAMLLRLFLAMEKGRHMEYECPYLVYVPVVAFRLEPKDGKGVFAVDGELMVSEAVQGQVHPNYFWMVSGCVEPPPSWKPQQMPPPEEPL

Chain of SRSF protein kinase 1 (Homo sapiens) (Q96SB4 whole entry, canonical isoform): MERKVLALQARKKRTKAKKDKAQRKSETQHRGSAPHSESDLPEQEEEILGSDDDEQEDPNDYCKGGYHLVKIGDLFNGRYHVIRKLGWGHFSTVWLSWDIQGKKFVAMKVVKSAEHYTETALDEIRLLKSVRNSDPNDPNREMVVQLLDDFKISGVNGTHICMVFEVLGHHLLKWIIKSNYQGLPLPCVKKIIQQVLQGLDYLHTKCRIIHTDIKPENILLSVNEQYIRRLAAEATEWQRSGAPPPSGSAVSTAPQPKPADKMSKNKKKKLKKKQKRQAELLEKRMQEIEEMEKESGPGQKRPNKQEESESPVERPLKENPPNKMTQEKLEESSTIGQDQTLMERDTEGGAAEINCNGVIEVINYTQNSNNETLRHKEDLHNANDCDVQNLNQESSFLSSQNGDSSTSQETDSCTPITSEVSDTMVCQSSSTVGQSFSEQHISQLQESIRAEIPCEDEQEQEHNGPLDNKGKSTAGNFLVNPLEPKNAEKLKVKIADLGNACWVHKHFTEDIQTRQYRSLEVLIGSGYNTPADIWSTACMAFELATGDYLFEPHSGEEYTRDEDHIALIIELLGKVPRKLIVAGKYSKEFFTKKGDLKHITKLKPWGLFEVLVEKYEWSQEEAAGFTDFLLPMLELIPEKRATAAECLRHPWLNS
Chain of Phosphatidylinositol 4,5-bisphosphate 3-kinase catalytic subunit alpha isoform (Homo sapiens) (P42336 whole entry, canonical isoform): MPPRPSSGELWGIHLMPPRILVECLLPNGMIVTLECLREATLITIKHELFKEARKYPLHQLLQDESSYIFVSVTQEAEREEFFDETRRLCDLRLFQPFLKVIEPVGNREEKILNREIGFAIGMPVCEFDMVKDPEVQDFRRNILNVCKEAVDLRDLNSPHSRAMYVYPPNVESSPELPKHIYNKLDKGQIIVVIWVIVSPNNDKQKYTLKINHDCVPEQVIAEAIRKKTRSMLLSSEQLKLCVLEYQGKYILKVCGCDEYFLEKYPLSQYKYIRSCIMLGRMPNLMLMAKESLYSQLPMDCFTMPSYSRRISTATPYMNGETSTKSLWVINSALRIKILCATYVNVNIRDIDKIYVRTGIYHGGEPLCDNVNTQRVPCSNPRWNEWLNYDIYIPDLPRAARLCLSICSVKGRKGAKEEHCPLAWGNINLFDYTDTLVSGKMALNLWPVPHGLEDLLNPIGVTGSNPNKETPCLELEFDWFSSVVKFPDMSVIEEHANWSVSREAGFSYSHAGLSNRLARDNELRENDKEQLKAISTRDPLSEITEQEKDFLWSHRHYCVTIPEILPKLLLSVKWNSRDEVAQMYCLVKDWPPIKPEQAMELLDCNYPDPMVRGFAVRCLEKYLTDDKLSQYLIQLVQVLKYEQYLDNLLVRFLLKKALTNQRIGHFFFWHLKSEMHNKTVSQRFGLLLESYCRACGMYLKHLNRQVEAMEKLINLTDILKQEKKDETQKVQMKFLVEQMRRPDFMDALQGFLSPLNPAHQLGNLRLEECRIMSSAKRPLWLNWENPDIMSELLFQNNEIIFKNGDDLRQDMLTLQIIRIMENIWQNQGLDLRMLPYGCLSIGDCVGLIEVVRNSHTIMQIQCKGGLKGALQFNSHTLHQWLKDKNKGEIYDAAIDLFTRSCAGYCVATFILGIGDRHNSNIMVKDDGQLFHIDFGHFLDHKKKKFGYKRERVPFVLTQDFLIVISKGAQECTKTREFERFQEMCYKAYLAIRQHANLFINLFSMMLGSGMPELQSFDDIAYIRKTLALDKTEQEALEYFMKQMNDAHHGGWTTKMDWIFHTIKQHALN
Chain of Phosphatidylinositol 4-kinase beta (Homo sapiens) (Q9UBF8 2-816 limits assumed): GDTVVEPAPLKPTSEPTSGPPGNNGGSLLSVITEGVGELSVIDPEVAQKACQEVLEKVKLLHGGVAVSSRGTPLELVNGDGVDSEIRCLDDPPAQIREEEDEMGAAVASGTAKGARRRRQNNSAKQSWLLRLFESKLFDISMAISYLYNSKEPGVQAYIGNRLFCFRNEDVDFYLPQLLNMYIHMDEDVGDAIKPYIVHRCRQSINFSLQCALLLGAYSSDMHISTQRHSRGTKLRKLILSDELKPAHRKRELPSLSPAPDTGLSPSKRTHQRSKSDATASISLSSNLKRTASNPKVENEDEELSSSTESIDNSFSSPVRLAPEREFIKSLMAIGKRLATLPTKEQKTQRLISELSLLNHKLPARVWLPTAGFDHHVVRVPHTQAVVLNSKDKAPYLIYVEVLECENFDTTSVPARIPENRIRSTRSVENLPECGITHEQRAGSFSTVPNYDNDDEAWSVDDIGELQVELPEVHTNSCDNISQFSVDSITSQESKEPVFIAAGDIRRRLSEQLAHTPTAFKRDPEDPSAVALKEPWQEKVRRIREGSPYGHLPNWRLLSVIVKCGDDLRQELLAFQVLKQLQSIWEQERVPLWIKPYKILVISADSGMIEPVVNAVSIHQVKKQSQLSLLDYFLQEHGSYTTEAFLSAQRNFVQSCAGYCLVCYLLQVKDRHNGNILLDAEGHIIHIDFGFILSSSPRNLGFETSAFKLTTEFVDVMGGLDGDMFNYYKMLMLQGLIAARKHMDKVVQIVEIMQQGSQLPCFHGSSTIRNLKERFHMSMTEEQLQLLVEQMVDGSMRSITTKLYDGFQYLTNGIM

| Compound | inhibition [1] [%] | inhibition [2] [%] | inhibition [3] [%] | inhibition [4] [%] | inhibition [5] [%] | inhibition [6] [%] | inhibition [7] [%] | inhibition [8] [%] | inhibition [9] [%] | inhibition [10] [%] |
| --- | --- | --- | --- | --- | --- | --- | --- | --- | --- | --- |
| COc1ccc(COc2ccc(Cc3cnc(N)nc3N)cc2OC)cc1 | 1.41 | -0.52 | -2.52 | 0.14 | 1.07 | -0.96 | 0.68 | 2.15 | -1.98 | -3.33 |
| Cc1ccc(C(=O)NC2CCCCC2)cc1-c1ccc(C(=O)NCC2CC2)cc1 | 1.27 | -2.04 | -2.48 | 1.35 | -0.53 | 1.89 | 1.33 | 3.97 | -5.9 | -7.61 |
| COC(=O)Nc1nc2cc(Oc3ccc(NC(=O)Nc4cccc(C(=O)O)c4)cc3)ccc2[nH]1 | -0.37 | -0.09 | 3.15 | -0.54 | -3.19 | -1.33 | -1.97 | 2.72 | -1.03 | 0.94 |
| CS(=O)(=O)Nc1ccc(N/C=C2\C(=O)Nc3ccccc32)cc1 | -0.19 | 1.24 | 1.9 | -2.27 | -1.98 | -1.26 | -0.45 | -4.55 | -0.72 | -0.88 |
| CC(C)=Cc1cccc2c1/C(=N/Nc1ccc(S(N)(=O)=O)cc1)C(=O)N2 | -0.16 | 0.13 | 2.55 | 0.06 | 1.06 | 0.23 | 1.67 | 1.78 | 3.22 | 2.28 |
| Nc1nc(-c2ccc3c(c2)C(=Cc2cc(Br)c(O)c(Br)c2)C(=O)N3)cs1 | -1.45 | 1.08 | 1.39 | 0.41 | 24.5 | – | – | 36.1 | 71.6 | 2.04 |
| N#Cc1c(NC(=O)c2cccc3ccccc23)sc2c1CCCC2 | 2.56 | -2.33 | -3.29 | 1.58 | 4.62 | 2.32 | 4.96 | -2.84 | -0.74 | -0.7 |
| Cc1cccc(-c2n[nH]cc2-c2ccc3ncccc3n2)n1 | 0.57 | -1.35 | -1.16 | -0.95 | 1.78 | -0.15 | 0.53 | 1.57 | 4.48 | -2.56 |
| COc1ccc2cc(-c3c(-c4ccncc4)nc(-c4ccc([S+](C)[O-])cc4)n3C)ccc2c1 (stereo not drawn) | 2.03 | -3.09 | -4.71 | 2.81 | 3.47 | 6.86 | 3.16 | -2.02 | -2.26 | 0.08 |
| Cc1cc(O)cc(C)c1/C=C/c1cncc(-c2nn[nH]n2)c1 | 3.07 | -1.87 | -2.36 | 3.19 | 5.13 | 2.19 | 6.52 | -5.96 | -0.98 | 0.56 |
| CCn1c(-c2nonc2N)nc2cnc(Oc3cccc(NC(=O)c4ccc(OCCN5CCOCC5)cc4)c3)cc21 | 3.67 | -1.96 | -3.13 | 2.83 | 3.79 | 1.26 | 3.06 | -7.57 | -2.56 | 3.68 |
| CCn1c(-c2nonc2N)nc2c(C#CC(C)(C)O)nc(OC[C@@H](N)c3ccccc3)cc21 | -0.24 | 0.57 | -0.56 | -3.76 | -3.41 | -2.59 | -3.08 | 0.16 | 2.95 | 0.21 |
| CCn1c(-c2nonc2N)nc2ccncc21 | 1.43 | -3.78 | -6.35 | 0.03 | 1.86 | 2.2 | 2.13 | 4.46 | -4.32 | -1.27 |
| O=C1Nc2ccc(C(=O)c3ccco3)cc2C1=Cc1cc(Cl)c(O)c(Cl)c1 | 5.17 | -1.28 | 1.6 | 21.6 | 69.1 | 8.04 | 24.9 | 37.4 | 80.7 | 7.33 |
| Cc1nnc(-c2ccc(C)c(-c3ccc(C(=O)Nc4cccc(C#N)c4)cc3)c2)o1 | 1.19 | -1.96 | -1.67 | 2.12 | 1.71 | 1.98 | 1.12 | -1.86 | 0.49 | -2.17 |
| CN1CCC(C(=O)Nc2n[nH]c3nnc(-c4ccccc4)cc23)CC1 | 3.34 | -2.38 | -0.73 | 4.88 | 4.26 | 1.61 | 1.12 | – | – | 1.63 |
| COc1ccc(-c2coc3ncnc(N)c23)cc1 | 2.95 | -2.53 | -4.3 | 3.88 | 8.12 | 2.89 | 11.6 | 2.15 | -0.74 | -2.41 |

| Compound | inhibition [1] [%] | inhibition [2] [%] | inhibition [3] [%] | inhibition [4] [%] | inhibition [5] [%] | inhibition [6] [%] | inhibition [7] [%] | inhibition [8] [%] | inhibition [9] [%] | inhibition [10] [%] |
| --- | --- | --- | --- | --- | --- | --- | --- | --- | --- | --- |
| COC(=O)Nc1nc2cc(Oc3cccc(NC(=O)Nc4cc(C(F)(F)F)ccc4F)c3)ccc2[nH]1 | -0.42 | -0.98 | -3.74 | -3.27 | -1.03 | 0.19 | 0.17 | 1.18 | 0.44 | -0.62 |
| NS(=O)(=O)c1ccc(N/N=C2\C(=O)Nc3ccc(C(=O)NCCc4c[nH]cn4)cc32)cc1 | 2.64 | -1.35 | -0.63 | 2.2 | 4.76 | 1.71 | 2.03 | -6.38 | -1.44 | -1.35 |
| COc1cc2c(cc1Nc1nc(N3CCc4ccccc43)c3cc[nH]c3n1)N(C(=O)CN(C)C)CC2 | 1.21 | -1.43 | -3.76 | 0.76 | 2.92 | 1.22 | 3.33 | 1.21 | 2.11 | 0.07 |
| Nc1ncnc2occ(-c3ccc(NC(=O)Nc4cc(C(F)(F)F)cc(C(F)(F)F)c4)cc3)c12 | 10.2 | -0.82 | 0.68 | 0.61 | 2.7 | 2.62 | 3.45 | 1.16 | 2.78 | 0.12 |
| CCCN1CCC=C(c2ccc(Nc3nc(Nc4ccccc4C(N)=O)c4cc[nH]c4n3)c(C)c2)C1 | 6.14 | -2.75 | 12 | 4.1 | 19.9 | 1.79 | 17.8 | -1.7 | -0.01 | 0.57 |
| CCCN1CCC(Oc2cc(Nc3nc(Nc4cccc(F)c4C(N)=O)c4cc[nH]c4n3)c(OC)cc2Cl)CC1 | 0.42 | -0.3 | -0.85 | -1.23 | -1.07 | -0.45 | 0.08 | 3.96 | -2.71 | 0.48 |
| O=C1NC(=O)C(c2cccc(Cl)c2)=C1Nc1ccc(O)c(Cl)c1 | 0.35 | -2.71 | -4.83 | -1.72 | 5.36 | 0.8 | 4.17 | -4.92 | 1.17 | 1.58 |
| CC1=C(C(=O)Nc2ccc3[nH]ncc3c2)C(c2ccc3ccccc3c2)CC(=O)N1 (stereo not drawn) | 1.97 | -1.36 | 0.02 | 5.28 | 5.6 | 4.38 | 4.97 | -1.78 | 0.34 | 1.83 |
| CCn1c(-c2nonc2N)nc2c(C#CC(C)(C)O)nc(CN3CCCC3)cc21 | 0.15 | -2.3 | -2.96 | -2.21 | -0.12 | 0.87 | 3.83 | -0.02 | -2.03 | 0.49 |
| NC(=O)c1ccc(-c2nc(-c3ccccn3)c(-c3ccc4c(c3)OCO4)[nH]2)cc1 | 1.74 | -2.38 | -2.03 | 1.4 | -0.55 | 0.37 | 2.45 | -5.45 | -2.85 | 3.02 |
| Cn1cc(C=C2C(=O)Nc3cccnc32)c2ccccc21 | 2.65 | -3.21 | -4.48 | 2.82 | 7.17 | 1.38 | 3.54 | 0.42 | 4.05 | -3.04 |
| CS(=O)(=O)CCNCc1ccc(-c2ccc3ncnc(Nc4ccc(OCc5cccc(F)c5)c(C(F)(F)F)c4)c3c2)o1 | 3.16 | -1.9 | -0.25 | 3.86 | 7.14 | 2.85 | 7.89 | – | -2.15 | -0.87 |
| CCn1c(-c2nonc2N)nc2cncc(C(=O)N3CCNCC3)c21 | 5.97 | -1.32 | -1.85 | 5.78 | 5.67 | 1.16 | 2.58 | -4.56 | – | -1.49 |
| COc1cccc(-n2ncc3c(N/N=C/c4cccc(F)c4)ncnc32)c1 | 2.67 | -1.75 | -2.37 | 2.47 | 4.79 | 2.15 | 5.82 | 2.02 | -7.13 | -0.37 |
| CCn1c(-c2nonc2N)nc2c(N3CCCC3)nccc21 | -1.61 | 0.36 | 0.58 | -1.75 | -0.26 | 0.19 | 0.29 | -6.46 | -2.5 | 2.26 |
| c1cnn2ncc(-c3ccnc(Nc4ccc5c(c4)OCCO5)n3)c2c1 | 6.13 | 0.05 | 2.88 | 7.25 | 30.2 | 4.69 | 26.1 | 1.98 | 9.37 | 1.6 |
| Cc1nn(C)c2cc(N(C)c3ccnc(Nc4cccc(S(N)(=O)=O)c4)n3)ccc12 | 2.2 | -1.51 | -1.14 | 6.6 | 30.8 | 10.5 | 53.8 | – | -0.74 | -0.2 |
